T cruzi growth-1: inhibitors of T. cruzi proliferation | T. cruzi beta-gal in NIH3T3, GalScreen luminescence, 90 h | inhibition, % at 8.34 µM | hit rate 5.9% among 77,000 | AID 624255;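 active means mean inhibition above about 93%, with at least 55% of replicates each passing it, limit read from the data, passing the limit was not always enough; inconclusive means only one of those two conditions holds; inactive means neither condition holds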
C diff HTS: inhibitors of Clostridium difficile growth; Clostridium difficile clinical isolate growth, OD600, 24 h; active compounds read low; growth activity, negative = inhibition, % at 16 µg/mL (by protocol); hit rate 0.25% among 86,000;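 active means mean growth activity at or below -80% and every replicate also at or below -80%; inconclusive means mean at or below -80% but some replicate above -80%; inactive means mean growth activity above -80%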;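 further: 0% = DMSO wells and -100% = levofloxacin 16 µg/mL wells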
Pf Dd2 inh: inhibitors of Plasmodium falciparum Dd2 growth; P. falciparum Dd2 growth, SYBR Green, 72 h; active compounds read low; activity change, % at 10 µM; AID 1159554; hit rate 2.3% among 94,000; in the data active means activity change below about -80%; inconclusive means no clear call, values can overlap the other calls
T cruzi growth-2: blocks T. cruzi growth in NIH3T3 host cells | shares compounds with T cruzi growth-1 | T. cruzi beta-gal in NIH3T3, GalScreen luminescence, 90 h | inhibition, % at 8.35 µM | hit rate 72% among 5,600;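 active means mean replicate inhibition above about 95% and at least 55% of replicates individually reaching it, limit read from the data; inconclusive means only one of the two criteria is met; inactive means neither criterion is met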
T cruzi growth-3: blocks T. cruzi growth in NIH3T3 host cells; T. cruzi beta-gal in NIH3T3, GalScreen luminescence, 90 h; AID 651740; inhibition, % at 2.09 µM; hit rate 21% among 5,600; shares compounds with T cruzi growth-1;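 active means mean inhibition above about 95%, with at least 55% of replicates also reaching it, limit read from the data; inconclusive means meets just one of the two conditions; inactive means meets neither condition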;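 further: plate controls were neutral control median for no effect and positive control median for full effect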
3T3 cytotox: NIH/3T3 (mouse) viability loss. shares compounds with T cruzi growth-1. NIH/3T3 viability, CellTiter-Glo ATP luminescence, 90 h. cytotoxicity (signal decrease), % at 8.35 µM. hit rate 14% among 5,600. AID 651742;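 active means mean signal decrease across replicates above about 35% based on untreated-well scatter, with enough replicates individually passing, limit read from the data; inconclusive means no rule stated though some were filed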;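 further: 0% = median of neutral control wells and 100% = median of positive control wells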
3T3 cytotox 2: NIH/3T3 (mouse) viability loss; hit rate 56% among 5,600; shares compounds with T cruzi growth-1; AID 651744; NIH/3T3 viability, CellTiter-Glo ATP luminescence, 90 h; inhibition, % at 24.9 µM;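 active means mean loss of cell viability signal at or above a set limit, and enough replicates individually reaching it; inconclusive means meets only the mean limit or only the replicate share; inactive means meets neither condition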;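 further: 0% = median of neutral control wells and 100% = median of positive control wells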
Starred values were filed as active, the others as inactive; ? = inconclusive; / = no result given. An excerpt weighted towards active compounds, which were near 6.7% of everything screened.

SMILES	T cruzi growth-1	C diff HTS	Pf Dd2 inh	T cruzi growth-2	T cruzi growth-3	3T3 cytotox	3T3 cytotox 2
CCC(=O)N1CCCCN2[C@H](CO)[C@@H](c3ccc(C#Cc4ccccc4F)cc3)[C@H]2C1	112.1*	-9.3	-23.3	101.7*	46.6	33.8	103.9*
C[C@H](CO)N1C[C@H](C)[C@@H](CN(C)CC2CCCC2)Oc2cc(C3=CCCC3)ccc2S1(=O)=O	102.8*	8.5	-58.9	103.1*	65.1	8.1	107.2*
O=C(C[C@H]1CC[C@H]2[C@@H](COC[C@@H](O)CN2Cc2ccccc2)O1)NCCc1ccccc1	91.8	2.3	-10.7	/	/	/	/
CCCC#Cc1ccc2c(c1)O[C@@H](CN(C)Cc1ccccn1)[C@@H](C)CN([C@H](C)CO)S2(=O)=O	?	-5.6	/	96.4*	50.5	?	-21.3
COc1ccc(S(=O)(=O)Nc2ccc3c(c2)C(=O)N([C@@H](C)CO)C[C@@H](C)[C@@H](CN(C)C(=O)Nc2ccc(C(F)(F)F)cc2)OCCCC[C@@H](C)O3)cc1	54.0	13.1	-24.4	/	/	/	/
C[C@@H]1CN([C@@H](C)CO)S(=O)(=O)c2ccc(C#Cc3ccc(F)cc3)cc2O[C@@H]1CN(C)S(=O)(=O)c1ccc(F)cc1	113.8*	13.2	-43.7	105.6*	114.6*	26.4	43.1*
CC(=O)N(C)C[C@H]1Oc2cc(-c3ccc(F)cc3)ccc2S(=O)(=O)N([C@H](C)CO)C[C@@H]1C	42.4	-0.9	-7.7	/	/	/	/
O=S(=O)(c1cccs1)N1CCCCN2[C@@H](CO)[C@@H](c3ccc(/C=C/c4ccccc4)cc3)[C@@H]2C1	73.8	54.7	-29.4	/	/	/	/
C[C@@H]1CN([C@H](C)CO)S(=O)(=O)c2ccc(C#Cc3cccc(F)c3)cc2O[C@@H]1CN(C)CC1CC1	/	5.5	-39.8	/	/	/	/
CCCNC[C@@H]1[C@@H](c2ccc(C3=CCCCC3)cc2)[C@@H](CO)N1C(=O)C1CCC1	/	8.9	-72.9	/	/	/	/
OC[C@H]1[C@@H](c2ccc(C#Cc3ccccc3F)cc2)[C@H]2CN(Cc3cncnc3)CCCCN21	30.1	-7.3	-10.2	/	/	/	/
CN(C)CC#Cc1ccc([C@H]2[C@H](CO)N3CCCCN(C(=O)Nc4ccc(F)cc4)C[C@@H]23)cc1	43.4	7.6	-57.0	/	/	/	/
C[C@@H]1CN([C@H](C)CO)C(=O)c2cc(NC(=O)c3ccccc3)ccc2O[C@@H](C)CCCCO[C@H]1CN(C)Cc1ccc(C(=O)O)cc1	23.3	3.3	34.4	/	/	/	/
N#C[C@H]1[C@H](c2ccc(C#CC3(O)CCCC3)cc2)[C@H](CO)N1C(=O)C1CCC1	100.3*	3.9	-44.7	106.8*	66.1	15.3	64.1*
C[C@H](CO)N1C[C@H](C)[C@@H](CN(C)Cc2ccc(C(F)(F)F)cc2)OCc2cn(nn2)CCCC1=O	48.8	-4.2	-5.2	/	/	/	/
C[C@H](CO)N1C[C@H](C)[C@H](CN(C)C(=O)c2ccc(F)cc2)Oc2cc(C3=CCCCC3)ccc2S1(=O)=O	111.5*	3.6	-39.3	101.4*	61.1	31.5	61.6*
C[C@@H]1CN([C@@H](C)CO)S(=O)(=O)c2ccc(C3=CCCCC3)cc2O[C@H]1CN(C)C(=O)c1ccc(F)cc1	?	4.7	-48.0	102.1*	50.8	53.9*	25.7*
O=C(C[C@H]1C[C@@H]2c3cc(NC(=O)CC4CC4)ccc3O[C@@H]2[C@@H](CO)O1)NCc1ccc(-c2ccccc2)cc1	41.2	-5.4	-4.6	/	/	/	/
CN1C(=O)c2cc(NC(=O)c3cccc(F)c3)ccc2OC[C@H]2O[C@H](CC(=O)N3CCc4ccccc4C3)CC[C@@H]21	42.0	-2.2	0.9	/	/	/	/
O=C(Nc1ccc2c(c1)[C@H]1C[C@@H](CC(=O)N3CCc4ccccc4C3)O[C@@H](CO)[C@H]1O2)C1CCOCC1	-30.8	0.3	11.1	/	/	/	/
C[C@@H]1CCCCO[C@H](CN(C)C(=O)Nc2cccc3ccccc23)[C@H](C)CN([C@@H](C)CO)C(=O)c2cc(NC(=O)Nc3ccc(F)cc3)ccc2O1	100.9*	7.2	-82.7*	111.6*	60.2	-13.6	-10.8
CCC(=O)N1[C@@H](CO)[C@@H](c2ccccc2)C12CN(C(=O)Nc1cccc(OC)c1)C2	/	2.6	22.0	/	/	/	/
O=C(C[C@@H]1C=C[C@@H](NC(=O)C2CCC2)[C@H](CO)O1)NC1CCCCC1	/	-1.0	/	/	/	/	/
C[C@@H]1CN([C@H](C)CO)S(=O)(=O)c2ccc(-c3ccccc3F)cc2O[C@H]1CN(C)C(=O)C1CC1	-10.7	-16.9	-39.1	/	/	/	/
O=C(Nc1ccc(F)cc1)N1CCCCN2[C@H](C1)[C@H](c1ccc(C#Cc3ccccc3)cc1)[C@@H]2CO	123.3*	-4.1	-89.4*	102.5*	31.2	0.1	76.4*
SMILES	T cruzi growth-1	C diff HTS	Pf Dd2 inh	T cruzi growth-2	T cruzi growth-3	3T3 cytotox	3T3 cytotox 2
C[C@H](O)C#Cc1ccc([C@@H]2[C@@H](CO)N3CCCCN(C(=O)c4cccc(F)c4)C[C@@H]23)cc1	46.5	9.5	-2.4	/	/	/	/
CN(C)CCCNC(=O)[C@@H]1[C@@H](CO)[C@@H]2Cn3c(ccc(C4=CCCC4)c3=O)[C@H]1N2Cc1cocn1	-77.0	-13.3	/	/	/	/	/
O=C(C1CC1)N1CC[C@@H]2[C@H]1c1cc(C#Cc3ccc(F)cc3)ccc1N[C@@H]2CO	63.8	-19.5	-61.2	/	/	/	/
C[C@H]1CCCCO[C@H](CN(C)Cc2ccc(C(=O)O)cc2)[C@@H](C)CN([C@@H](C)CO)C(=O)c2cc(NS(C)(=O)=O)ccc2O1	22.7	-3.1	61.6	/	/	/	/
COc1ccc(S(=O)(=O)N[C@@H]2CC[C@H](CC(=O)O)O[C@H]2CO)cc1	59.3	-0.2	5.2	/	/	/	/
COCC#Cc1ccc2c(c1)O[C@@H](CN(C)S(=O)(=O)c1ccc(F)cc1)[C@@H](C)CN([C@@H](C)CO)S2(=O)=O	84.4	7.9	-44.0	/	/	/	/
C[C@@H]1CN([C@@H](C)CO)C(=O)c2cc(NC(=O)c3ccccc3)ccc2O[C@@H](C)CCCCO[C@H]1CN(C)Cc1ccccc1	101.6*	3.3	-84.8*	97.8*	66.6	-1.1	61.5*
CCC(=O)Nc1ccc2c(c1)C(=O)N(C)C[C@H](OC)[C@H](C)CN(Cc1ccncc1)[C@H](C)CO2	25.2	/	11.4	/	/	/	/
CN(C)C(=O)c1ccc(-c2ccc3c(c2)[C@H]2[C@H](CCN2C(=O)c2ccc4c(c2)OCO4)[C@@H](CO)N3)cc1	100.8*	-5.5	-2.8	105.5*	74.1	-0.1	1.2
COc1ccc(S(=O)(=O)N(C)C[C@H]2OCCCC[C@@H](C)Oc3ccc(NC(=O)Cc4ccccc4)cc3C(=O)N([C@@H](C)CO)C[C@H]2C)cc1	70.8	6.6	-71.4	/	/	/	/
CCC(=O)N[C@H]1CC[C@@H](CC(=O)NCC2CCCCC2)O[C@@H]1CO	8.4	/	8.9	/	/	/	/
COc1ccc(S(=O)(=O)Nc2ccc3c(c2)CC(=O)N([C@H](C)CO)C[C@@H](C)[C@H](CN(C)Cc2ccccc2)O3)cc1	104.5*	-2.2	3.9	108.9*	99.2*	-4.2	7.3
C[C@@H]1CN([C@@H](C)CO)S(=O)(=O)c2ccc(C3=CCCC3)cc2O[C@H]1CN(C)CC1CC1	92.9	3.6	-27.8	/	/	/	/
C[C@@H]1CN([C@@H](C)CO)S(=O)(=O)c2ccc(C3=CCCC3)cc2O[C@@H]1CN(C)CC1CCOCC1	/	/	47.9	/	/	/	/
